Measurements published in PubChem BioAssay AID1159580 (chemical genetic matrix, 2015).
Values joined by “and” are separate entries in the source; they are usually repeats but may differ in a detail not shown here. Equal values may be shown once. About 2,000 (36%) of roughly 5,500 compounds were called active. Another 18% or so got no clear call; they are omitted. Rule as the data show it: active = normalized growth mostly below about 0.91 (no sharp cut-off); inconclusive = no clear call, values can overlap the other calls; inactive = mostly above about 0.92. Some of the results follow.

Assay: chemical genetic growth profiling, strain panel (AID 1159580);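 also: tested at 20 µM; growth read once vehicle control cultures reached saturation at 30 °C; 1 = growth at the plate median or of vehicle wells; lower values mean less growth of the strain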
Settings: growth OD

Measured: normalized growth

NC1(C(=O)O)CCC1
inactive: S. cerevisiae deletion strains, locus YAL013W, strain DEP1, hits give low values 0.911 | S. cerevisiae deletion strains, locus YBR021W, strain FUR4, hits give low values 0.992 | S. cerevisiae deletion strains, locus YBR229C, strain ROT2, hits give low values 1.01 | S. cerevisiae deletion strains, locus YCL029C, strain bik1, hits give low values 0.997 | S. cerevisiae deletion strains, locus YDL035C, strain GPR1, hits give low values 0.956 | S. cerevisiae deletion strains, locus YDL074C, strain BRE1, hits give low values 0.836 | S. cerevisiae deletion strains, locus YDL101C, strain DUN1, hits give low values 0.992 | S. cerevisiae deletion strains, locus YDL134C, strain PPH21, hits give low values 1.01 | S. cerevisiae deletion strains, locus YDL185W, strain tfp1, hits give low values 0.974 | S. cerevisiae deletion strains, locus YDL192W, strain arf1, hits give low values 0.974 | S. cerevisiae deletion strains, locus YDR101C, strain arx1, hits give low values 0.966 | S. cerevisiae deletion strains, locus YDR150W, strain NUM1, hits give low values 1 | S. cerevisiae deletion strains, locus YDR162C, strain NBP2, hits give low values 0.99 | S. cerevisiae deletion strains, locus YDR318W, strain mcm21, hits give low values 0.963 | S. cerevisiae deletion strains, locus YDR388W, hits give low values 0.988 | S. cerevisiae deletion strains, locus YDR502C, strain sam2, hits give low values 0.936 | S. cerevisiae deletion strains, locus YEL061C, strain CIN8, hits give low values 1 | S. cerevisiae deletion strains, locus YER110C, hits give low values 0.959 | S. cerevisiae deletion strains, locus YER155C, strain BEM2, hits give low values 1.03 | S. cerevisiae deletion strains, locus YER167W, strain BCK2, hits give low values 0.952 | S. cerevisiae deletion strains, locus YGL078C, strain dbp3, hits give low values 0.996 | S. cerevisiae deletion strains, locus YGL086W, strain mad1, hits give low values 0.955 | S. cerevisiae deletion strains, locus YGL248W, strain PDE1, hits give low values 1.01 | S. cerevisiae deletion strains, locus YGR078C, strain PAC10, hits give low values 0.868 | S. cerevisiae deletion strains, locus YGR135W, strain pre9, hits give low values 0.915 | S. cerevisiae deletion strains, locus YGR252W, strain gcn5, hits give low values 0.894 | S. cerevisiae deletion strains, locus YHR030C, strain SLT2, hits give low values 0.996 and 1 | S. cerevisiae deletion strains, locus YHR079C, strain IRE1 (second series), hits give low values 0.982 | S. cerevisiae deletion strains, locus YHR079C, strain IRE1, hits give low values 1.01 | S. cerevisiae deletion strains, locus YHR094C, strain hxt1, hits give low values 0.992 | S. cerevisiae deletion strains, locus YHR129C, strain ARP1, hits give low values 0.971 | S. cerevisiae deletion strains, locus YHR200W, strain rpn10, hits give low values 0.968 | S. cerevisiae deletion strains, locus YIL066C, strain RNR3, hits give low values 0.966 | S. cerevisiae deletion strains, locus YIL073C, strain SPO22, hits give low values 0.895 | S. cerevisiae deletion strains, locus YIL125W, strain kgd1, hits give low values 0.996 | S. cerevisiae deletion strains, locus YIR030C, strain dcg1, hits give low values 0.988 | S. cerevisiae deletion strains, locus YJL095W, strain BCK1, hits give low values 0.88 and 0.998 | S. cerevisiae deletion strains, locus YJL134W, strain LCB3, hits give low values 0.997 | S. cerevisiae deletion strains, locus YJL168C, strain set2, hits give low values 0.978 | S. cerevisiae deletion strains, locus YJL187C, strain SWE1 (second series), hits give low values 0.997 | S. cerevisiae deletion strains, locus YJR066W, strain TOR1, hits give low values 0.932 | S. cerevisiae deletion strains, locus YJR075W, strain HOC1, hits give low values 0.891 | S. cerevisiae deletion strains, locus YKL009W, strain mrt4, hits give low values 0.98 | S. cerevisiae deletion strains, locus YKL068W, hits give low values 0.996 | S. cerevisiae deletion strains, locus YKL085W, strain MDH1 (second series), hits give low values 1.01 | S. cerevisiae deletion strains, locus YKL085W, strain MDH1, hits give low values 1.01 | S. cerevisiae deletion strains, locus YKL190W, strain CNB1, hits give low values 0.981 | S. cerevisiae deletion strains, locus YKR001C, strain vps1, hits give low values 0.92 | S. cerevisiae deletion strains, locus YLR039C, strain RIC1, hits give low values 0.991 | S. cerevisiae deletion strains, locus YLR058C, strain SHM2, hits give low values 1.01 | S. cerevisiae deletion strains, locus YLR102C, strain apc9, hits give low values 0.986 | S. cerevisiae deletion strains, locus YLR113W, strain HOG1, hits give low values 0.996 | S. cerevisiae deletion strains, locus YLR262C, strain YPT6, hits give low values 1.1 | S. cerevisiae deletion strains, locus YLR268W, strain sec22, hits give low values 0.951 | S. cerevisiae deletion strains, locus YLR330W, strain CHS5, hits give low values 1 | S. cerevisiae deletion strains, locus YLR342W, strain FKS1 (second series), hits give low values 0.955 | S. cerevisiae deletion strains, locus YLR371W, strain rom2, hits give low values 0.995 | S. cerevisiae deletion strains, locus YML016C, strain PPZ1, hits give low values 0.994 | S. cerevisiae deletion strains, locus YML032C, strain rad52, hits give low values 0.977 | S. cerevisiae deletion strains, locus YML124C, strain tub3, hits give low values 0.994 | S. cerevisiae deletion strains, locus YMR078C, strain ctf18, hits give low values 0.988 | S. cerevisiae deletion strains, locus YMR223W, strain ubp8, hits give low values 0.935 | S. cerevisiae deletion strains, locus YMR263W, strain SAP30, hits give low values 0.929 | S. cerevisiae deletion strains, locus YMR307W, strain GAS1, hits give low values 0.986 | S. cerevisiae deletion strains, locus YNL067W, strain RPL9B, hits give low values 0.952 | S. cerevisiae deletion strains, locus YNL128W, strain TEP1, hits give low values 0.986 | S. cerevisiae deletion strains, locus YNL153C, strain GIM3, hits give low values 0.883 | S. cerevisiae deletion strains, locus YNL183C, strain NPR1, hits give low values 0.916 | S. cerevisiae deletion strains, locus YNL233W, strain BNI4, hits give low values 0.92 | S. cerevisiae deletion strains, locus YNL250W, strain rad50, hits give low values 0.948 | S. cerevisiae deletion strains, locus YNL271C, strain bni1, hits give low values 0.966 | S. cerevisiae deletion strains, locus YNL298W, strain CLA4, hits give low values 0.981 | S. cerevisiae deletion strains, locus YNL322C, strain KRE1, hits give low values 0.997 | S. cerevisiae deletion strains, locus YNR052C, strain pop2, hits give low values 0.999 | S. cerevisiae deletion strains, locus YOL006C, strain TOP1, hits give low values 0.934 | S. cerevisiae deletion strains, locus YOL012C, strain htz1 1.73 | S. cerevisiae deletion strains, locus YOL147C, strain pex11, hits give low values 0.99 | S. cerevisiae deletion strains, locus YOR061W, strain CKA2, hits give low values 1 | S. cerevisiae deletion strains, locus YOR069W, strain VPS5, hits give low values 1 | S. cerevisiae deletion strains, locus YOR136W, strain idh2, hits give low values 0.973 | S. cerevisiae deletion strains, locus YOR144C, strain elg1, hits give low values 0.994 | S. cerevisiae deletion strains, locus YOR184W, strain ser1, hits give low values 0.875 | S. cerevisiae deletion strains, locus YOR231W, strain MKK1, hits give low values 0.989 | S. cerevisiae deletion strains, locus YOR316C, strain cot1, hits give low values 0.987 | S. cerevisiae deletion strains, locus YPL055C, strain LGE1, hits give low values 0.876 | S. cerevisiae deletion strains, locus YPL241C, strain CIN2, hits give low values 0.998 | S. cerevisiae deletion strains, locus YPL256C, strain CLN2, hits give low values 0.995 | S. cerevisiae deletion strains, locus YPR119W, strain clb2, hits give low values 0.999 | S. cerevisiae deletion strains, locus YPR141C, strain kar3, hits give low values 0.981 | S. cerevisiae deletion strains, locus YPR163C, strain tif3, hits give low values 0.996 | S. cerevisiae deletion strains, locus YPR167C, strain met16, hits give low values 0.992 | S. cerevisiae deletion strains, strain wtn01, hits give low values 0.927 | S. cerevisiae strains, strain wild type, hits give low values 0.925
active: S. cerevisiae deletion strains, locus YGR229C, strain SMI1, hits give low values 0.717 | S. cerevisiae deletion strains, locus YJR043C, strain POL32, hits give low values 0.83 | S. cerevisiae deletion strains, locus YLR418C, strain cdc73, hits give low values 0.732 | S. cerevisiae deletion strains, locus YNL307C, strain MCK1, hits give low values 0.894
